LASV entry inh: qHTS for Inhibitors of binding or entry into cells for Lassa Virus | Lassa virus pseudotype entry inhibition, cell reporter | Potency, µM (series often up to 37.9 µM), without a hit: at the top dose activity change, negative = inhibition, actives largely listed as inhibitors | 300,000 tested, 1.2% active | AID 540256, 2011; calls by dose curve; tested in HEK293 cells; also: nearly all actives have a fitted effect of over 50% in size
Marburg entry inh: qHTS for inhibitors of binding or entry into cells for Marburg Virus. Marburg virus pseudotyped entry inhibition, cell reporter. Potency, µM (titrated, usually from 37.8 µM), for inactives: at the top dose activity change, negative = inhibition, hits mostly inhibitors. 300,000 tested, 1.8% active. AID 540276, 2011; calls by dose curve; tested in HEK293 cells
Vaccinia Venus: qHTS for Stage-Specific Inhibitors of Vaccinia Orthopoxvirus: Venus Reporter Primary qHTS. Vaccinia virus Venus reporter expression, fluorescence. 330,000 tested, 0.46% active. Potency, µM (doses to about 36.5 µM), for inactives: top-dose activity change, negative = inhibition, usual class: inhibitors; calls by dose curve; tested in A549 cells; also: nearly all actives have a fitted effect of over 30% in size
Sm TGR block: qHTS Assay for the Inhibitors of Schistosoma Mansoni Peroxiredoxins | purified TGR, DTNB reduction, TNB absorbance 405 nm | Potency, µM (titrated, usually from 114 µM), inactives show top-dose activity change, negative = inhibition, usual class: inhibitors | Schistosoma mansoni thioredoxin glutathione reductase (TGR), Q962Y6 | 360,000 tested, 3% active; active = well fitted inhibition curve with a large enough effect; inconclusive = small, poorly fitted or top-dose-only effect; inactive = no such curve, though single readings can be large or run the other way; also: nearly all actives have a fitted effect of over 60% in size
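TGR 20 nM + NADPH 100 uM (dispensed conc.), cpd preinc 15 min RT; start with NADPH (500 uM addition) then DTNB (15 mM addition). Kinetic TNB absorbance, 405 nm filter. Four-parameter Hill fit across titration.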
VACV mCherry inh: qHTS for Stage-Specific Inhibitors of Vaccinia Orthopoxvirus: mCherry Reporter Primary qHTS. 310,000 tested, 0.63% active. Potency, µM (highest dose often 36.5 µM), inactives show at the highest dose activity change, negative = inhibition, hits mostly inhibitors. Vaccinia virus mCherry reporter infection, fluorescence; calls by dose curve; tested in A549 cells; also: nearly all actives have a fitted effect of over 35% in size
FMDV inh: High Throughput Screening for Foot and Mouth Disease Virus Antivirals; FMDV antiviral cell-based qHTS; Potency, µM (series often up to 57.9 µM), inactives show at the highest dose activity change, negative = inhibition, usual class: inhibitors; 410,000 tested, 1.2% active; AID 1159524, 2015; calls by dose curve; tested in HEK293T cells; also: read-out not given here; nearly all actives have a fitted effect of over 45% in size
Numbers without * were called inactive; i = inactive; ? = inconclusive; / = not tested or not shown; [ ] = dose if it differs, or a comment. Sampled rows, rich in hits. Any-hit rate of the full collection: about 5.4%. % is scaled to controls: 0 for no effect and ±100 for the full control effect; potency is read from the fitted curve at half-maximal effect.

SMILES | LASV entry inh | Marburg entry inh | Vaccinia Venus | Sm TGR block | VACV mCherry inh | FMDV inh
CCOC(=O)CC1CCCCN1C(=O)c1cc(COc2cccc3cnccc23)on1 (configuration not stated) | / | / | / | 1.4% | / | 2.82µM*
COc1cccc(CNC(=O)CN2C(=O)N(c3ccc(C)cc3C)S(=O)(=O)c3ccccc32)c1OC | ? | / | -14.4% | 5.2% | -18.2% | ?
Cc1oc(-c2ccc(F)cc2F)nc1CN1CCN(C(=O)c2ccco2)CC1 | / | / | -14.5% | / | i | ?
O=[N+]([O-])c1cccc(-c2n[nH]c(=S)n2-c2ccc(Br)cc2)c1 | 16.8%[46.1 µM] | -1.2%[46.1 µM] | -14.4% | 0.794µM* | i | -19.1%
NS(=O)(=O)c1ccc(NC(=O)C2Cc3ccccc3CN2C(=O)c2ccco2)cc1 (configuration not stated) | -10.3% | 1.2%[46.1 µM] | -6.6% | 44.7µM* | i | -8.4%
O=C(CSc1nc2c([nH]c3ccccc32)c(=O)n1-c1ccc(F)cc1)N1CCCCCC1 | 8.0%[46.1 µM] | / | -1.3% | -2.4% | -6.6% | -14.3%
O=C(NC(=O)c1ccccc1O)c1ccc2c(c1)CCO2 | 11.2µM* | ? | -9.0% | 3.3% | i | -13.4%
COc1ccc2cc(C(c3nnnn3Cc3ccc(F)cc3)N3CCCCCC3)c(=O)[nH]c2c1 (configuration not stated) | -14.4% | 2.0% | / | 15.8µM* | / | -7.8%
O=C(Nc1cccnc1)Nc1ccc(Cl)cc1Cl | / | / | / | 19.0% | / | 15.7%
CCc1ccc(-c2nc(CS(=O)CC(=O)NCc3ccc(F)cc3)c(C)o2)cc1 (configuration not stated) | 13.1%[46.1 µM] | / | -4.7% | ? | -1.9% | 2.7%
CCC(Sc1nc2nccnc2c(=O)n1Cc1ccc(C)cc1)C(=O)NC1CCCCC1 (configuration not stated) | -10.4%[46.1 µM] | / | -1.7% | -1.7% | -6.9% | 3.5%
Cc1cc2cc(CN(Cc3ccco3)S(=O)(=O)c3c(C)ccc4nsnc34)c(=O)[nH]c2cc1C | 8.2µM* | ? | / | 44.7µM* | / | -19.6%
O=C(O)/C=C/C(=O)Nc1ccccc1SC(F)(F)C(F)(F)C(F)(F)F | 1.4% | -1.8%[46.1 µM] | -13.2% | 44.7µM* | i | ?
Cc1cc2nc(NCCCO)n(CC(=O)c3cc(C(C)(C)C)c(O)c(C(C)(C)C)c3)c2cc1C | / | / | 10µM* | -15.3% | ? | 0.0%
Cc1ccc(-n2nnnc2CNC(=O)C(C)(C)C)cc1C | 3.5%[46.1 µM] | / | -9.9% | 1.5% | -6.6% | -10.1%
Cc1cc(NC(=O)CN(C)S(=O)(=O)c2ccc3c(c2)CCC(=O)N3)ccc1Br | -27.5%[46.1 µM] | ? | -27.2% | 5.9% | -3.3% | 14.1µM*
COc1ccc(NC(=O)CN(C)CC(=O)c2c(C)[nH]c3ccccc23)cc1 | -14.2% | -2.8% | -10.7% | ? | 0.1% | -11.8%
Clc1ccccc1-c1nc(Nc2ccncc2)c2ccccc2n1 | / | / | / | / | / | -25.1%
CCOC(=O)N1CCN(C(=O)c2ccc3c(c2)N(Cc2ccccc2F)C(=O)c2ccccc2S3=O)CC1 (configuration not stated) | -5.5%[46.1 µM] | 3.6%[46.1 µM] | -10.5% | 5.8% | -9.8% | -8.8%
CCOC(=O)c1cc(OC(=O)c2cccc(Cl)c2)n(-c2ccccc2)n1 | ? | / | -11.4% | 15.1% | -13.7% | -9.7%
O=C(Cn1c(=O)oc2cc(S(=O)(=O)NC3CCCC3)ccc21)Nc1ccc(F)c(F)c1 | / | -12.5%[46.1 µM] | -4.7% | 1.4% | -19.1% | 30.8%
C/C(=N\OCc1nc2ccccc2c(=O)n1/N=C/c1cc([N+](=O)[O-])ccc1O)c1ccccc1 | / | / | / | 35.5µM* | / | -4.2%
Cc1ccc(C(C(=O)NCc2ccco2)N(C(=O)Cn2nnc3ccccc32)c2ccccc2)o1 (configuration not stated) | ? | 1.9%[46.1 µM] | -19.2% | 50.1µM* | / | 11.6%
CC(C)[C@H](NC(=O)c1ccccc1Cl)C(=O)Nc1nc(-c2ccccn2)cs1 | ? | ? | ? | 5.4% | ? | ?
O=C(COC(=O)/C=C/c1ccco1)Nc1ncc(C(F)(F)F)cc1Cl | ? | ? | -8.0% | ? | -13.0% | -0.2%
O=C(C1=C[C@H](C2CC2)C[C@H](OCCCCO)O1)N1CCN(Cc2ccccc2)CC1 | / | / | -9.6% | 25.1µM* | -8.4% | 17.3%
